This is an account of results in PubChem BioAssay (Tox21).

Inconclusive results are not listed. Calls of active or inactive are those of the source. Calls follow the shape of the dose curve; as a rule, active = well fitted activation curve with a large enough effect in the signal ratio in the repeat runs (not every such curve was filed as active); inconclusive = weak or mixed curves, or effect the other way; inactive = no such curve, though single readings can be large or run the other way; the % refers to the signal ratio.
% is scaled to controls: 0 for no effect and ±100 for the full control effect; potency is read from the fitted curve at half-maximal effect.

The experiment in a line: qHTS assay for small molecule agonists of the antioxidant response element (ARE) signaling pathway (AID 743202). The following applies: HepG2 ARE-bla reporter, beta-lactamase FRET, 16 h; series mostly up to 73.3 µM; activation: at the top concentration. The text has this:
U.S. Tox21 Program National Center for Advancing Translational Sciences [NCATS] NIH Chemical Genomics Center [NCGC] U.S. Environmental Protection Agency [EPA] National Institutes of Environmental Health Sciences [NIEHS] National Toxicology Program [NTP] U.S. Food and Drug Administration [FDA] Tox21 Assay Overview: Oxidative stress has been implicated in the pathogenesis of a variety of diseases ranging from cancer to neurodegeneration. The antioxidant response element (ARE) signaling pathway plays an important role in the amelioration of oxidative stress. The CellSensor ARE-bla HepG2 cell line (Invitrogen) can be used for analyzing the Nrf2/antioxidant response signaling pathway. Nrf2 (NF-E2-related factor 2) and Nrf1 are transcription factors that bind to AREs and activate these genes. The CellSensor ARE-bla Hep G2 cell line contains a beta-lactamase reporter gene under control of the Antioxidant Response Element (ARE) stably integrated into HepG2 cells. The activation of the report gene under culture conditions can be detected by fluorescence intensity. This cell line has been used to screen the Tox21 10K compound library to identify agonists that induce oxidative stress.
Tox21 Assay Protocol Summary: The ARE-bla cells were dispensed at 2,000 cells/5 ul/well in 1536-well black wall/clear bottom plates using a Multidrop dispenser. After the assay plates were incubated at a 37 C/5% CO2 incubator for 5 hours, 23 nL of compounds dissolved in DMSO, positive controls or DMSO only was transferred to the assay plate by a pin tool. The plates were incubated at 37 C for 16 hours. After 1 uL of LiveBLAzer B/G FRET substrate was added using a Flying Reagent Dispenser, the plates were incubated at room temperature for 2 hours, and fluorescence intensity was measured by an Envision plate reader.
For orientation: qHTS replaces the single test concentration by a dilution series.
As for `CC(=O)NC1CCSC1=O` (stereo not given), the “activation” value is -2.99% (inactive).

With `COCC(C)N(C(=O)CCl)c1c(C)csc1C` (stereo not given), the Potency was 4.33 µM (active).

In the case of `ClP(Cl)(Cl)(Cl)Cl`, the “activation” value is -0.98% [at 94.8 µM] (inactive).

Turning to `CCCCCCC#N`, the “activation” value is -3.4% (inactive).

Consider `Clc1cc(Cl)c(Cl)c(Cl)c1`, for which the “activation” value is -1.37% (inactive).

Consider `Clc1cccc2ccccc12`, for which the “activation” value was 8.84% (inactive).

As for `Cl/C=C\Cl`, the “activation” value is -1.93% (inactive).

`O=NN1CCCCCC1`: the “activation” value is -10.5% (inactive).

Consider `II`, for which the “activation” value is 7.74% (inactive).

As to `O=S1(=O)OC(c2cc(Br)c(O)c(Br)c2)(c2cc(Br)c(O)c(Br)c2)c2ccccc21`, the “activation” value was 8.2% (inactive).

Take `CC/C(=N\OC/C=C/Cl)C1=C(O)CC(C2CCOCC2)CC1=O` (stereo not given): the “activation” value was 1.95% (inactive).

As to `CCCCN(N=O)C(=N)N[N+](=O)[O-]`, the “activation” value was 8.1% [at 94.8 µM] (inactive).

As for `N#CCC#N`, the “activation” value was 1.04% (inactive).

Regarding `CC(C)(CCl)C(=O)Cl`, the “activation” value is 21.8% (inactive).

For `[CH3][Sn]([CH3])([Cl])[Cl]`, the Potency was 34.4 µM (active).

Regarding `O=C(O)C(F)(F)C(F)(F)C(F)(F)C(F)(F)C(F)(F)C(F)(F)C(F)(F)C(F)(F)C(F)(F)F`, the Potency is 24.3 µM (active).

`O=C1CN=C(c2ccccc2)c2cc(Cl)ccc2N1CC1CC1`: the Potency was 32.2 µM (active).

For `C=CC(C)=O`, the “activation” value was 14.2% (inactive).

Take `COc1c(C(C)(C)C)cc([N+](=O)[O-])c(C)c1[N+](=O)[O-]`: the “activation” value is 15.3% (inactive).

On to `CCOC(=O)CBr`, for which the “activation” value was 10.4% [at 94.8 µM] (inactive).

`O=Cc1ccc(Cl)cc1Cl`: the “activation” value was 2.66% [at 94.8 µM] (inactive).

On to `CCCCNP(N)(N)=S`, for which the “activation” value is -3.83% (inactive).

For the compound `O=C(C(Cl)(Cl)Cl)C(Cl)(Cl)Cl`, the “activation” value is 0.296% [at 94.8 µM] (inactive).

Take `CC1(C)[C@H](C=C(Cl)Cl)[C@@H]1C(=O)O[C@@H](C#N)c1cccc(Oc2ccccc2)c1`: the “activation” value was -5.49% (inactive).

Take `C=CC(=O)OCC(C)C`: the “activation” value was 4.1% (inactive).

With `COc1ccc(-c2ccccc2)cc1NNC(=O)OC(C)C`, the Potency was 16 µM (active).

As to `O=C1NCN(c2ccccc2)C12CCN(CCCOc1ccc(F)cc1)CC2`, the Potency is 2.37 µM (active).

Consider `CC1C(=O)C[C@]2(C(C)C)C[C@H]12` (stereo not given in full), for which the “activation” value is -6.23% (inactive).

`CCn1cc[n+](C)c1`: the Potency entry is “inactive”.

With `Nc1nc(N)nc(N)n1`, the “activation” value is -10.1% [at 94.8 µM] (inactive).

For `CCOP(=S)(OCC)Oc1cc(Cl)c(Br)cc1Cl`, the “activation” value was 1.02% (inactive).

Regarding `N#C/C(N)=C(/N)C#N`, the “activation” value was 9.67% (inactive).

Turning to `O=Cc1ccc2c(c1)OCO2`, the “activation” value is -6.69% (inactive).

Consider `CCBr`, for which the “activation” value is 1.12% [at 94.8 µM] (inactive).

`CCOS(C)(=O)=O`: the “activation” value was -4.27% [at 94.8 µM] (inactive).

As to `CCOP(O)OCC`, the “activation” value was -4.15% (inactive).

On to `O=C(CBr)Nc1ccc(Cl)cc1C(=O)c1ccccc1F`, for which the Potency was 23.7 µM (active).

On to `ClC=C(Cl)Cl`, for which the “activation” value is 1.43% [at 94.8 µM] (inactive).

In the case of `CCCCc1c(C)nc(NCC)nc1OS(=O)(=O)N(C)C`, the Potency is 27.3 µM (active).

In the case of `CC(C)(Cl)[N+](=O)[O-]`, the “activation” value is -2.27% [at 94.8 µM] (inactive).
